LmPK inhibitor = inhibitors of Leishmania mexicana pyruvate kinase. Potency, µM (highest dose often 57.5 µM), hits mostly inhibitors. AID 1721. actives 0.37% (n = 290,000). Q27686. purified LmPK, Kinase-Glo ATP luminescence, 1 h
Target sequence (Q27686 whole entry, looked up): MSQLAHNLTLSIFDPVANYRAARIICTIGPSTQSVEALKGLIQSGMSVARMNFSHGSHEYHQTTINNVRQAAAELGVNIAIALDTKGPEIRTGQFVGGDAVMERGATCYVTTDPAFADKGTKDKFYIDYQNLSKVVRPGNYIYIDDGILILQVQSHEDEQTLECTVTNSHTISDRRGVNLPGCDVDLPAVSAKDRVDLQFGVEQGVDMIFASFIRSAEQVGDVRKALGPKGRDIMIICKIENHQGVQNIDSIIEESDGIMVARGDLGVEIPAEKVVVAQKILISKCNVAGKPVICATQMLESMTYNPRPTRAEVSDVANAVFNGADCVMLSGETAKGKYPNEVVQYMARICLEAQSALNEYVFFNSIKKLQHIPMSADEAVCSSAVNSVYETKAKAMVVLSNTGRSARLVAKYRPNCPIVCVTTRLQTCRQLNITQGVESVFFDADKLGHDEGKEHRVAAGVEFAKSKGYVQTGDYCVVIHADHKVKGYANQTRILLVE
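In 50 mM imidazole pH 7.2 with 7 mM MgCl2, LmPK (0.1 nM) turned over PEP (0.5 mM) and ADP (0.1 mM) for 1 h at room temperature. Luciferase read-out of ATP.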
Tb PYK inh = inhibitors of Trypanosoma brucei pyruvate kinase; Q57TT1; TbPYK enzyme, Kinase-Glo Plus ATP luminescence, 45 min; Potency, µM (top dose mostly 76.8 µM), most hits filed as inhibitors; actives 0.12% (n = 410,000); AID 624173; also: nearly all actives have a fitted effect of over 50% in size
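Enzyme and substrate buffer are dispensed first and compound is pin-transferred. ADP at 130 uM final then starts the reaction, which runs 45 min at room temperature. Detection reagent is added for 10 min before luminescence is imaged.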
Shiga inhibitor = blocks Shiga toxin action in Vero cells; Vero cells, Shiga toxin protein synthesis inhibition reporter; inhibition, % at 38.7 µM; actives 9.2% (n = 290,000); in the data active = inhibition mostly above about 28%, no sharp cut-off; inactive = mostly below about 43%
FBPA Giardia inh = blocks Giardia fructose-bisphosphate aldolase activity; purified Giardia FBPA; Potency, µM (doses to about 59.6 µM), actives largely listed as inhibitors; actives 0.71% (n = 290,000); AID 2451; also: nearly all actives have a fitted effect of over 55% in size
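Giardia FBPA (40 nM reagent) was preincubated 10 min at RT with compound (up to 57.5 uM final), then substrate plus GAPDH/TPI/NAD/arsenate coupling system with diaphorase/resazurin was added; resorufin fluorescence (525/598 nm) was read after 20 min.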
Cycloheximide cs = counter-screen hit for Shiga toxin inhibitors, cycloheximide | actives 12% (n = 300,000) | max response, % | cell reporter, cycloheximide protein synthesis inhibition counterscreen; in the data active = max response mostly above about 13%, no sharp cut-off; inactive = mostly below about 14%; also: read at 38.3 µM for the half of the compounds with a filed dose
RE007 growth inh = less growth of the S. pombe RE007 Vpr strain; S. pombe RE007 Vpr strain, BacTiter-Glo ATP luminescence, 24 h; Potency, µM (top dose mostly 92.2 µM), actives largely listed as inhibitors; AID 651644; actives 0.21% (n = 360,000); active = well fitted falling curve with a large enough effect; inconclusive = small, poorly fitted or top-dose-only effect; inactive = no such curve, though single readings can be large or run the other way; also: nearly all actives have a fitted effect of over 50% in size
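Fission yeast RE007 carrying one integrated HIV-1 vpr copy, seeded at OD 0.01 in PMG+AL medium with 23 nL pinned compound. Grown 24 h at 30 degrees; viability read by BacTiter-Glo luminescence after 5 min.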
Hits are given with their value; [ ] = dose if it differs, or a comment. This excerpt belongs to a sample that is enriched for hits. Unless noted, calls follow the shape of the dose curve; as a rule, active = well fitted curve in the direction sought with a large enough effect; inconclusive = small, poorly fitted or top-dose-only effect, or another doubt; inactive = no such curve, though single readings can be large; an effect the other way counts as inactive or inconclusive.

Screening COc1ccc2cc(-c3ccn[nH]3)ccc2c1 returned LmPK inhibitor inactive, Tb PYK inh inactive, Shiga inhibitor 79.9, FBPA Giardia inh inactive, Cycloheximide cs 31.7 and RE007 growth inh inactive.
For Cc1cc(C)c(NC(=O)CN(CC(=O)O)CC(=O)O)c(C)c1Br the results were Tb PYK inh inactive.
CN1CCN(/N=C/c2cccc(Cl)c2Cl)CC1 was read as LmPK inhibitor inactive, Tb PYK inh inactive, Shiga inhibitor 41, FBPA Giardia inh inactive, Cycloheximide cs 29 and RE007 growth inh inactive.
COc1ncc2nc(-c3cccs3)c(=O)n(-c3ccccc3)c2n1 was read as Tb PYK inh inactive and FBPA Giardia inh inactive.
O=C(CC(c1ccccc1)C1CCCCC1=O)c1ccco1 (centres undefined) was read as LmPK inhibitor inactive, Tb PYK inh inactive, Shiga inhibitor 63, FBPA Giardia inh inactive, Cycloheximide cs 38 and RE007 growth inh inactive.
CCCCOc1ccc(Nc2cc(Cl)ccc2C(=O)O)cn1 was read as LmPK inhibitor inconclusive, Tb PYK inh inactive, Shiga inhibitor inactive, FBPA Giardia inh inactive, Cycloheximide cs inactive and RE007 growth inh 28µM.
For CCCOc1ccc(S(=O)(=O)NNC(=O)c2cc3ccccc3o2)cc1 the results were LmPK inhibitor inactive, Tb PYK inh inactive, Shiga inhibitor inactive, FBPA Giardia inh inactive, Cycloheximide cs 14 and RE007 growth inh inactive.
`Cc1ccccc1-c1nnn(CC(=O)Nc2ccc3c(c2)OCCO3)n1` gave LmPK inhibitor inactive, Tb PYK inh inactive, Shiga inhibitor 141.2, FBPA Giardia inh inactive, Cycloheximide cs 58.4 and RE007 growth inh inactive.
COc1ccc(CCN(C)C(=O)c2ccc(S(=O)(=O)NCc3ccco3)cc2)cc1OC was read as LmPK inhibitor inactive, Tb PYK inh inactive, Shiga inhibitor 80.7, FBPA Giardia inh inactive, Cycloheximide cs 54.7 and RE007 growth inh inactive.
Screening COc1cccc(NC(=O)c2ccccc2C(F)(F)F)c1 returned LmPK inhibitor inactive, Tb PYK inh inactive, Shiga inhibitor inactive, FBPA Giardia inh inactive, Cycloheximide cs inactive and RE007 growth inh inactive.
`CC(=O)c1ccc(NC(=O)CN2C(=O)CCc3cc(S(=O)(=O)N4CCC(C)CC4)ccc32)cc1` gave Tb PYK inh inactive.
Cc1ccc(NC(=O)Cn2c(=O)ccc3cc(S(=O)(=O)N4CCCC4)ccc32)cc1N(C)C was read as Tb PYK inh inactive.
`OC[C@@H]1O[C@](CO)(O[C@H]2O[C@H](CO)[C@@H](O)[C@H](O)[C@H]2O)[C@H](O)[C@H]1O` gave Tb PYK inh inactive.
`CCN(CC)C(=O)CSc1nnc(-c2ccco2)o1` gave LmPK inhibitor inactive, Tb PYK inh inactive, Shiga inhibitor 47, FBPA Giardia inh inactive, Cycloheximide cs 23 and RE007 growth inh inactive.
For Cc1cccc(C(=O)NCC(=O)N2CCCC2)c1 the results were LmPK inhibitor inactive, Tb PYK inh inactive, Shiga inhibitor 49.2, Cycloheximide cs 12.4 and RE007 growth inh inactive.
Screening CCc1c(-c2ccccc2)nc2ccccc2c1C(=O)NC(C)c1ccccc1 (centres undefined) returned Tb PYK inh inactive.
Screening C#CCOC(=O)CCCN1C(=O)c2cccc3cccc(c23)C1=O returned Tb PYK inh inactive and RE007 growth inh inactive.
O=C1[C@H]2[C@H]3[C@H](O)[C@H](O)C/C(=N/OC[C@@H](O)COCc4ccco4)[C@@H]3CC[C@@H]2C(=O)N1C[C@@H]1CCCO1 was read as FBPA Giardia inh inactive[12.9 µM].
Screening CC#CCCCC(=O)Nc1ccccc1C(=O)O returned LmPK inhibitor inactive, Tb PYK inh inactive, Shiga inhibitor 83, FBPA Giardia inh inactive, Cycloheximide cs 28 and RE007 growth inh inactive.
`N#Cc1c(/N=C/c2ccc(Br)s2)sc2c1CCC2` gave LmPK inhibitor inactive, Tb PYK inh inactive, Shiga inhibitor 15, FBPA Giardia inh inactive, Cycloheximide cs inactive and RE007 growth inh inactive.
`O=C(C1CCCN(S(=O)(=O)c2cccs2)C1)N1CCN(c2cccc(Cl)c2)CC1` (centres undefined) gave Tb PYK inh inactive.
O=[n+]1c2c(n([O-])c3cc(F)c(N4CCCC4)cc31)CCC2 was read as Tb PYK inh inactive and RE007 growth inh inactive.

From PubChem
